These results are taken from the supplement of paper PMC10105736.

Test in all cases: MAPPIT interaction score (arbitrary units); higher = stronger binary interaction signal, active = hit call of the paper
One experiment deals with CG17162. The following applies: MAPPIT configuration: N-C.
The target in the next experiment is CG15576. The following applies: MAPPIT configuration: N-N; pair source set: Curagen_low_conf.
The next experiment deals with CG15728. The following applies: MAPPIT configuration: N-C; pair source set: screen_3.
Another experiment has as its target CG17776. Conditions: MAPPIT configuration: N-N; pair source set: Lit-BS-16;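 active = MAPPIT score above the 99th percentile of random reference set scores in the same batch; inactive = at or below it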.
A further experiment has as its target CG16904. Conditions: MAPPIT configuration: N-N; pair source set: Curagen_low_conf.
A further experiment has as its target CG2865. The following applies: MAPPIT configuration: N-N; pair source set: Curagen_low_conf.
In a further experiment the target is Cul3. Conditions: pair source set: Lit-BM-16.
A further experiment has as its target puc. Conditions: pair source set: Lit-BM-16.
The next experiment deals with spir. Conditions: MAPPIT configuration: N-N; pair source set: Curagen_low_conf.
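Also: HEK293T cells with Epo stimulation, STAT-responsive firefly luciferase reporter, fold induction versus unstimulated cells divided by the larger fold induction of two negative controls lacking either bait or prey.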

B1: p38c (protein)
chain: MPEFVRVAINESLWEFPDIYEFVRFLGGGSFGQVAKVRLRGTENYFAMKRLMRPFEREEDAKGTYREIRLLKHMNHRNVISLLNVFHPPAHNMMEFQQVYLVTHLMDADLHRYSRSKRMSDQEIRIILYQILRGLKYIHSAGVVHRDLKPCNIAVNGNSEVRILDFGLSRMCADKMTDHVGTMWYLAPEIIFLRGQYTKAIDVWSVGCILAELITDRVLFRGENYVSQIRCLINIMGTPTREFITGISMERSRNYLEGYPLRQRCDFHHLFMGYDVQAIDLMEKMLEMVPEKRITAAEAMLHPYLRDLIEPHHHAEDTAPVYDQNFENMVLPVKCWKELVSHEIRNFRPDQLDLHF
For the molecule B1, the MAPPIT interaction score with CG17162 (pair source set: screen_3) was 0.769 (inactive).

B2: Nedd8 (protein)
chain: MLIKVKTLTGKEIEIDIEPTDKVDRIKERVEEKEGIPPQQQRLIFSGKQMNDDKTAADYKVQGGSVLHLVLALRGGDSILTPCV
Turning to B2, the MAPPIT interaction score with CG15576 is 1.7 (inactive).

B3: REPTOR-BP (protein)
chain: MADMEIQSNKMSITEETQVQTRKECGKRGRKPGRKTSTEKLDMKAKLERSRQSARECRARKKLRYQYLEELVADREKAVVALRTELERLIQWNNQLSESNTPTNNDQLLQELGILKQE
As for B3, the MAPPIT interaction score was 1.49 (inactive) with CG15728 and -0.21 (inactive) with CG17776.

B4: rdx (protein)
chain: MFEPYVKIKKKRSVNEIYENENLEQQQHHLQQQQQQPATSDNCCCENGEPQNAPEVATATVAATSVAATSAAATVATGAAASSSSSGNCSRLQQLISTPPVLLRRSSLQQQQHQQQQHHPHTPAATATPPQQQQQQQAAPSVLQQHLGHLNYESGATAAAAATAAAAAATVATSRSGSATLAQHLATPSNILQAAFGSSNLQHILTRSAPSPSSSAISSNNCSSACAGNTHYNGGNSNSGSSSSNSNHHSNSIIASRLFGAASSSSSSSSSSASASSSSVAASSSSSSHHLHSHHSALTNSITNRINQSIRRHLNQQQHHHPLSASSSSASASPSASTSSSSSYQQSSVQQQHYNCAHPAQQQQHHHHHHSSSSSSSSSSSSSHHHHNSSSSSNSNNQQQPQQSPLCLVLLVKCPNSKEFCNAAANFCDKRLPVNECQASQTARVTSNLHASSSTMAVSRVPSPPLPEVNTPVAENWCYTQVKVVKFSYMWTINNFSFCREEMGEVLKSSTFSAGANDKLKWCLRVNPKGLDEESKDYLSLYLLLVSCNKSEVRAKFKFSILNAKREETKAMESQRAYRFVQGKDWGFKKFIRRDFLLDEANGLLPEDKLTIFCEVSVVADSVNISGQSNIVQFKVPECKLSEDLGNLFDNEKFSDVTLSVGGREFQAHKAILAARSDVFAAMFEHEMEERKLNRVAITDVDHEVLKEMLRFIYTGKAPNLEKMADDLLAAADKYALEKLKVMCEEALCVNLSVETAAETLILADLHSADQLKAQTIDFINTHATDVMETSGWQNMITTHSHLIAEAFRALATQQIPPIGPPRKRVKMS
In the case of B4, the MAPPIT interaction score with CG16904 is -0.125 (inactive); with CG2865 it was -0.131 (inactive); with Cul3 (MAPPIT configuration: N-C), 1.12 (inactive); with Cul3 (MAPPIT configuration: N-N), 0.911 (inactive); with puc (MAPPIT configuration: N-C), 0.404 (inactive); with puc (MAPPIT configuration: N-N), 0.467 (inactive). Moreover, the MAPPIT interaction score with spir was 0.125 (inactive).

B5: Yp3 (protein)
chain: MMSLRICLLATCLLVAAHASKDASNDRLKPTKWLTATELENVPSLNDITWERLENQPLEQGAKVIEKIYHVGQIKHDLTPSFVPSPSNVPVWIIKSNGQKVECKLNNYVETAKAQPGFGEDEVTIVLTGLPKTSPAQQKAMRRLIQAYVQKYNLQQLQKNAQEQQQQLKSSDYDYTSSEEAADQWKSAKAASGDLIIIDLGSTLTNFKRYAMLDVLNTGAMIGQTLIDLTNKGVPQEIIHLIGQGISAHVAGAAGNKYTAQTGHKLRRITGLDPAKVLSKRPQILGGLSRGDADFVDAIHTSTFAMGTPIRCGDVDFYPNGPSTGVPGSENVIEAVARATRYFAESVRPGSERNFPAVPANSLKQYKEQDGFGKRAYMGLQIDYDLRGDYILEVNAKSPFGQRSPAHKQAAYHGMHHAQN
As to B5, the MAPPIT interaction score in the experiment with CG15576 is 0.532 (inactive).

B6: B-H1 (protein)
chain: MKDSMSILTQTPSEPNAAHPQLHHHLSTLQQQHHQHHLHYGLQPPAVAHSIHSTTTMSSGGSTTTASGIGKPNRSRFMINDILAGSAAAAFYKQQQHHQQLHHHNNNNNSGSSGGSSPAHSNNNNNINGDNCEASNVAGVGVLPSALHHPQPHPPTHPHTHPHALMHPHGKLGHFPPTAGGNGLNVAQYAAAMQQHYAAAAAAAAARNNAAAAAAAAAAAAAAGVAAPPVDGGVDGGVGLAPPAGGDLDDSSDYHEENEDCDSGNMDDHSVCSNGGKDDDGNSVKSGSTSDMSGLSKKQRKARTAFTDHQLQTLEKSFERQKYLSVQERQELAHKLDLSDCQVKTWYQNRRTKWKRQTAVGLELLAEAGNFAAFQRLYGGSPYLGAWPYAAAAGAAHGATPHTNIDIYYRQAAAAAAMQKPLPYNLYAGVPSVGVGVGVGVGPAPFSHLSASSSLSSLSSYYQSAAAAASAANPGGPHPVAPPPSVGGGSPPSGLVKPIPAHSASASPPPRPPSTPSPTLNPGSPPGRSVDSCSQSDDEDQIQV
For the molecule B6, in the experiment with CG17162 (pair source set: screen_4), the MAPPIT interaction score is 4.06 (active).

B7: TrxT (protein)
chain: MVYPVRNKDDLDQQLILAEDKLVVIDFYADWCGPCKIIAPKLDELAHEYSDRVVVLKVNVDENEDITVEYNVNSMPTFVFIKGGNVLELFVGCNSDKLAKLMEKHAGVYTDEAADVKAVHIDGECIVDLTAESSESDNDNNNVNEVSAHDENAVLEH
B7: the MAPPIT interaction score in the experiment with CG17162 (pair source set: screen_4) was 1.51 (inactive).
